Sampled rows, rich in hits. Any-hit rate of the full collection: about 2.4%.
WRN helicase inh: blocks human WRN helicase. Q14191. WRN helicase unwinding, fluorescent forked duplex, kinetic. Potency, µM (doses to about 114 µM), for the others: top-dose activity change, negative = inhibition, usual class: inhibitors. 360,000 compounds, 0.46% hits; further: on the % scale 0 is the no-effect control and ±100 the full control effect; nearly all actives have a fitted effect of over 55% in size
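Fluorescence dequenching readout, ex 525 nm/em 598 nm, kinetic mode: forked duplex DNA (100 nM final) with adjacent fluorophore and quencher unwound by WRN (20 nM final) with 2 mM ATP. Compound preincubation 15 min, room temperature.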
Pol kappa inh: blocks human DNA polymerase kappa activity. purified Pol kappa, fluorescent DNA synthesis assay, 10 min. Potency, µM (titrated, usually from 107 µM), inactives show top-dose activity, negative = inhibition, most hits filed as inhibitors. 400,000 compounds, 0.53% hits; further: on the % scale 0 is the no-effect control and ±100 the full control effect
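Here, compound and 10 nM enzyme are combined for 15 min at room temperature; adding 50 nM substrate (final) starts DNA synthesis, tracked by fluorescence at 0 and 10 min against buffer-only wells.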
Pol iota inh: DNA polymerase iota (human) inhibition | Potency, µM (top dose mostly 115 µM), inactives show top-dose activity, negative = inhibition, actives largely listed as inhibitors | 390,000 compounds, 1% hits | Pol iota fluorescent replication assay, 10 min | Q9UNA4
Target sequence (Q9UNA4 whole entry, looked up): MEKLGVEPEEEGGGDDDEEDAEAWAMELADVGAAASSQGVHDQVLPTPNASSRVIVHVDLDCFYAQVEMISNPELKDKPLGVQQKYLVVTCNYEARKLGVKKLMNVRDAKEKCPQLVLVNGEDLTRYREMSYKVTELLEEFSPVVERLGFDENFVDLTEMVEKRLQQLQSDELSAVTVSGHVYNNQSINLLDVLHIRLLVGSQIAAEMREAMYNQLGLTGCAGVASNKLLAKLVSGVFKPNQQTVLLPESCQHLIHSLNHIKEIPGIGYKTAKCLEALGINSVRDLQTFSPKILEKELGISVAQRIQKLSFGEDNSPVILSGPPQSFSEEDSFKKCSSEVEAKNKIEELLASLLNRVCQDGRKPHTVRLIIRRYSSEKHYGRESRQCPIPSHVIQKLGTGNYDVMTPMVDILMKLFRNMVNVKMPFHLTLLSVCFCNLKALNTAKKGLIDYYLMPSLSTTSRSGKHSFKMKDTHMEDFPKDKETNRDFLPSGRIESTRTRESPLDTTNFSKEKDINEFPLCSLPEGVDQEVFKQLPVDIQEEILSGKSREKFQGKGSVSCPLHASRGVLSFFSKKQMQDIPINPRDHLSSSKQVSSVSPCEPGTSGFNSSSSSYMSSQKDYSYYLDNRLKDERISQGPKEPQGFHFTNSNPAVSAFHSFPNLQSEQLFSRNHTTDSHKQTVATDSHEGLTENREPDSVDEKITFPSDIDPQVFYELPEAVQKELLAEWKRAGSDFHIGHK
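Fluorescent replication assay read twice, at 0 min and 10 min after adding 50 nM (final) substrate. Enzyme (10 nM) and compounds were first incubated 15 min at room temperature; enzyme-free buffer wells were negative controls.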
FEN1 inhibitor: human FEN1 inhibition; 390,000 compounds, 0.35% hits; P39748; Recombinant FEN1 flap cleavage, fluorescence, 15 min; AID 588795; Potency, µM (highest dose often 114 µM), inactives show at the highest dose activity change, negative = inhibition, hits mostly inhibitors; further: on the % scale 0 is the no-effect control and ±100 the full control effect; nearly all actives have a fitted effect of over 65% in size
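With each library titrated from low to high concentration, compounds met 10 nM FEN1 for 15 min at room temperature before 50 nM substrate was added; readings at 0 and 15 min fed four-parameter Hill curve fits.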
Pol eta inh: blocks human DNA polymerase eta activity; Q9Y253; recombinant Pol eta, fluorescent DNA replication assay; Potency, µM (titrated, usually from 114 µM), inactives show top-dose activity change, negative = inhibition, hits mostly inhibitors; 390,000 compounds, 1.2% hits; AID 588591; further: on the % scale 0 is the no-effect control and ±100 the full control effect
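Pol eta at 10 nM preincubated with compounds 15 min at room temperature; reaction started with fluorescent substrate (50 nM final) and read kinetically at 0 and 10 min.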
POLB inh: blocks human DNA polymerase beta activity; P06746; Pol beta primer extension/strand displacement, fluorescence kinetic; Potency, µM (top dose mostly 114 µM), for the others: at the top dose activity change, negative = inhibition, usual class: inhibitors; 340,000 compounds, 1.3% hits; AID 485314; further: on the % scale 0 is the no-effect control and ±100 the full control effect
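Reaction started by 50 nM substrate onto compound-treated Pol beta (10 nM, 15 min preincubation, room temperature); plates read at 0 min and 10 min. Normalized concentration-effect data fitted by four-parameter Hill equation.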
An asterisk follows results filed as active; ? = inconclusive; . = no result given; [ ] = dose if it differs, or a comment. The call rests on the fitted dose curve; in most records, active means well fitted curve in the direction sought with a large enough effect; inconclusive means small, poorly fitted or top-dose-only effect, or another doubt; inactive means no such curve, though single readings can be large; an effect the other way counts as inactive or inconclusive. Potency means the concentration at half of the fitted maximal effect.

SMILES | WRN helicase inh | Pol kappa inh | Pol iota inh | FEN1 inhibitor | Pol eta inh | POLB inh
COc1ccc(-c2oc(=O)c3cc(OC)c(OC)cc3c2C#CC2(O)CCCCC2)cc1 | -0.7% | 1.4% | 38.0% | -9.0% | -14.8% | .
CNC(=O)[C@H]1O[C@@H](n2cnc3c(NCc4ccc(N)cc4)ncnc32)[C@H](O)[C@@H]1O | . | -1.8%[60.1 µM] | . | . | . | .
CCOc1ccc(-c2nc(CSCC(=O)NC3CCCc4ccccc43)c(C)o2)cc1 (centres undefined) | -1.6% | -10.3% | 24.1% | 4.7% | -24.5% | 8.2%
O=C(Cc1ccc(S(=O)(=O)N2CCCCC2)s1)Nc1cccc2ccccc12 | 15.6% | -16.9% | 21.0% | 3.6% | -11.8% | 7.3%
O=C1OC2(c3ccccc31)c1cc(I)c(O)c(I)c1Oc1c2cc(I)c(O)c1I | . | 26.7µM* | . | . | . | .
COC(=O)COc1ccc2c(c1)O/C(=C\c1ccco1)C2=O | ? | -26.2% | ? | 1.8% | ? | 31.6µM*
O=C(COc1ccccc1)NCc1n[nH]c(=S)n1-c1ccccc1 | 2.7% | -5.5% | 18.2% | -3.6% | -13.5% | -13.3%
Nn1cnnc1N/N=C/c1ccc(Cl)cc1Cl | 5.5% | 0.8% | 11.2µM* | ? | -7.9% | -3.1%
O=C(CSc1ccc(-c2ccco2)nn1)NCc1ccc(F)cc1 | -15.0% | -14.2% | -10.3% | 9.7% | -3.0% | -29.6%
COc1cccc(CN2C(=O)CCC2(C)C(=O)NC2CCCCC2)c1 (centres undefined) | 2.4% | -1.6% | -21.7% | 15.8% | -14.3% | -13.0%
Nc1ccc2nc3c(=O)n(CCc4ccccc4)c(=O)[nH]c3nc2c1 | -20.5% | -25.5% | 63.6% | ? | -7.0% | ?
Cc1cccc(CNC(=O)CCCN2C(=O)CCn3nc(-c4cn(C)c5ccccc45)cc32)c1 | . | -3.7%[60.1 µM] | -2.3% | -3.4% | 7.8% | -5.9%
O=C1C(O)=C(O)C(=O)c2ccccc21 | 4.8% | -14.2% | 7.94µM* | ? | 31.6µM* | .
Cc1ccc(NC(=O)CSc2ccc(-c3ccco3)nn2)c(C)c1 | -1.2%[57.1 µM] | -10.0% | 32.9% | 6.3% | -2.1% | 1.0%
CCCCCn1c(N)c(-c2nc3ccccc3s2)c2c([N+](=O)[O-])nn(C)c(=O)c21 | -14.2% | -13.6% | 5.5% | -2.1% | -8.0% | 34.0%
O=C1NC(=S)S/C1=C\c1ccc(SCc2ccco2)o1 | 8.91µM* | 1.78µM* | ? | ? | 1.58µM* | 2.24µM*
Cc1[nH]n(-c2ccc(Br)cc2)c(=O)c1C=Nc1ccc(S(=O)(=O)Nc2nccs2)cc1 | -18.5%[57.1 µM] | -16.8% | ? | 15.8% | 44.7µM* | ?
COc1cc2cc(Oc3ccc4ccc(=O)oc4c3)c(=O)oc2cc1O[C@@H]1O[C@H](CO)[C@@H](O)[C@H](O)[C@H]1O | ? | 44.7µM* | 50.1µM* | -25.0% | 8.91µM* | .
O=C(COC(=O)c1ccc(NS(=O)(=O)c2ccc(Br)s2)cc1)NC1CCCC1 | -1.4%[57.1 µM] | 0.9% | -1.4% | -13.1% | 1.6% | 5.5%
Cc1nc(-c2ccc(C(=O)O)cc2)cs1 | 6.6% | -8.9% | -0.7% | 2.6% | -8.8% | 79.4µM*
COc1ccccc1CCNC(=O)Cn1ccc2cc(S(=O)(=O)N3CCCCC3)ccc21 | . | ? | 89.1µM* | ? | -5.9% | 1.7%
C[C@@H]1CN([C@H](C)CO)C(=O)c2cc(Br)cnc2O[C@@H]1CN(C)C(=O)Nc1cccc(F)c1 | 6.3% | . | . | . | -17.4% | .
COc1ccc(Cl)cc1NC(=O)c1cc2c(=O)n3ccccc3nc2s1 | . | -7.4% | -24.9% | ? | . | 7.08µM*
CCc1ccccc1NC(=O)Cn1nnc(C(=O)Nc2ccc(C)c(F)c2)c1N | . | -16.6% | -12.8% | -6.0% | ? | -6.2%
Cc1ccc(Cl)cc1NC1=C/C(=N\S(=O)(=O)c2cccs2)c2ccccc2C1=O | -12.0% | -4.9% | 3.98µM* | 0.7% | ? | 2.6%
SMILES | WRN helicase inh | Pol kappa inh | Pol iota inh | FEN1 inhibitor | Pol eta inh | POLB inh
CCc1cc(/C(Cc2csc(C)n2)=N/O)c(O)cc1O | -1.4% | -0.9% | -2.7% | 13.0% | ? | ?
CC(=O)c1cccc(NC(=O)CSc2nc(C3CC3)nc3ccccc23)c1 | -28.2% | -35.5% | 25.1µM* | -23.1% | -17.7% | ?
CCCCCCC/C=C\CCCCCCCCC(=O)O | . | ? | 28.2µM* | . | ? | ?
CCOc1ccc(S(=O)(=O)Nc2ccc(C(=O)N/N=C(\C)c3ccc(-n4ccnc4)cc3)cc2)cc1 | -8.9% | -10.7% | 0.3% | -4.8% | 14.6% | 4.6%
O=C(CCCN1C(=O)/C(=C/c2ccc3c(c2)OCO3)SC1=S)Nc1ccc(C(=O)O)cc1 | -25.1% | -12.2% | -22.0% | -29.4% | 89.1µM* | 1.4%
Cc1ccc(C(=O)NCCCNC(=O)Cc2ccc(Cl)cc2)cn1 | ? | -9.8% | 4.1% | 4.0% | -3.7% | .
COc1ccc(/C=N/NC(=O)c2ccc(Cl)cc2)cc1Cn1cc(Cl)cn1 | -23.9% | ? | 79.4µM* | -18.9% | -19.9% | 20µM*
COc1ccccc1C(=O)NCCC(=O)Nc1nc2ccccc2[nH]1 | -3.7% | -1.1% | 35.2% | -9.2% | -7.1% | .
Cc1cc(C)c2c(=O)[nH]c(SCC(=O)c3ccc(C)c(C)c3)nc2n1 | -10.5% | -8.6% | 81.9% | 2.7% | -11.3% | 17.8µM*
O=C(Nc1ccc(Cl)c(Cl)c1)N1CCSC1c1ccco1 (centres undefined) | -23.1% | -1.7% | ? | 4.0% | -17.8% | 6.0%
O=C(O)C1Cc2ccccc2CN1S(=O)(=O)c1ccc(Cl)cc1 (centres undefined) | -8.7% | -24.5% | 26.6% | 3.1% | ? | ?
Cc1cccc(COc2ccc(/C=N/NC(=O)c3nnn(-c4nonc4N)c3C)cc2)c1 | 1.3% | 6.6% | -21.6% | 10.9% | -17.3% | ?
Cc1ccc(C2C(C#N)=C(N)N(c3cccnc3)C3=C2C(=O)CCC3)s1 (centres undefined) | -6.8%[11.6 µM] | -2.0%[60.1 µM] | ? | -2.3% | 56.2µM* | ?
Cc1ccccc1NC(=O)CSc1nnc(-c2ccco2)c(-c2ccco2)n1 | 39.8µM* | 31.6µM* | 10µM* | 56.2µM* | 50.1µM* | 14.1µM*
COc1cc(-c2[nH]ncc2CN2CCCC2c2nonc2C)cc(OC)c1OC (centres undefined) | 0.0% | -14.5% | 0.1% | -8.6% | -25.5% | 4.1%
CO/N=C(\C(=O)N[C@@H]1C(=O)N2C(C(=O)O)=C(COC(N)=O)CS[C@H]12)c1ccco1 | -34.8% | ? | 39.8µM* | -2.9% | 2.51µM* | ?
CN(CC(=O)Nc1ccccc1Cl)C(=O)c1cccc(-n2cccc2)c1 | -1.2% | -13.3% | -7.7% | -2.1% | -7.1% | .
